Screening results deposited in PubChem by National Center for Advancing Translational Sciences (NCATS).
Many of the other results were omitted from the sample, so hits are more common in it than they were.
Pf Dd2 inh: inhibitors of Plasmodium falciparum Dd2 growth | P. falciparum Dd2 growth, SYBR Green, 72 h | Potency, µM (highest dose often 28.9 µM), for the others: at the highest dose activity, negative = inhibition, most hits filed as inhibitors | 120,000 tested, 4.3% active; active means well fitted inhibition curve with a large enough effect;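 further: plate controls were DMSO vehicle for no effect and reference drug for full effect; nearly all actives have a fitted effect of over 65% in size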
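Readout: SYBR Green fluorescence, 485 nm excitation, 535 nm emission, after ~16 h lysis at 37C. Before that, Dd2-infected red cells (2.5% hematocrit) grew 72 h with compound, 29 uM top final concentration.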
* = called active by the depositor; i = inactive; [ ] = another dose, or the depositor's remark. Potency means the concentration at half of the fitted maximal effect.

SMILES | Pf Dd2 inh
COc1cccc(CC(=O)N2CCC3(CC2)OC(=O)N(Cc2ncccn2)C3(C)c2ccccc2)c1 (stereo unspecified) | -4%
COCCn1nnnc1C1CC2(CCOCC2)C(=O)N1Cc1cccc(OC)c1 (stereo unspecified) | 21%
O=C(C1CCC1)N1CCN(Cc2ccccc2)CC(O)C1 (stereo unspecified) | -5%
C=CCNC(=O)CCc1c(C)nn(-c2ccc(F)cc2)c1Oc1cccc(F)c1 | i
O=C(Cn1ncc2c3ccccc3n(Cc3ccccc3F)c2c1=O)NCCCc1ccccc1 | 4%
C[S+](=O)([O-])N1CCC(c2nnc3n2C(C(=O)N2CCN(c4ncccn4)CC2)CC3)CC1 (stereo unspecified) | i
O=C(Nc1ccc(F)cc1)c1ccn2nccc2c1 | -7%[44.1 µM]
Cc1noc([C@@H]2CC(F)(F)CN2C(=O)c2ccco2)n1 | -24%
CC(C)NC(=O)N1CCC2(CC1)CC(CC(=O)O)CCO2 (stereo unspecified) | -4%
Cc1csc(NC(=O)[C@@H]2C[C@@H](c3cccc(C(F)(F)F)c3)N(Cc3cnn(C)c3)C2)n1 | -17%
COC(=O)[C@@H]1Cc2ncn(C(C)C)c2CN1S(=O)(=O)c1cccs1 | -24%[44.1 µM]
Cc1cnc(C(=O)N2CCCN(S(=O)(=O)c3ccccc3)CCC(=O)NCC2)cn1 | 19%
Cn1cc(CN2C[C@H](C(=O)NCc3cccc(F)c3)C[C@H]2c2cccc(C(F)(F)F)c2)cn1 | 8.9µM*
COc1cc(C(=O)NC2CCCc3c2[nH]c2c(Cl)cccc32)cc(OC)c1OC (stereo unspecified) | 1µM*
CCOc1ccc(-c2n[nH]c3c2C(c2cccs2)N(c2ccc(Br)cc2)C3=O)cc1 (stereo unspecified) | 3.5µM*
O=C(NCc1ccc(F)cc1)c1ccc(Nc2nc3ccccc3n3nnnc23)cc1 | -21%
Cc1oc(C(O)c2ccccc2)nc1C(=O)N1CCC(n2c(=O)[nH]c3ccccc32)CC1 (stereo unspecified) | -18%[44.1 µM]
O=C(Cc1ccc(N(Cc2ccc(F)cc2)C(=O)c2ccco2)cc1)NCCc1ccccc1 | -3%
CCOc1ccc(CN(C)C2CCOc3ccccc32)cc1 (stereo unspecified) | -10%[44.1 µM]
CCN1CC(c2ccccc2)CC2(CCN(C(=O)c3ccc(C)nc3)CC2)C1 (stereo unspecified) | -30%
COc1cccc([S+](=O)([O-])N2CC3ON=C(C(=O)O)C3C2)c1 (stereo unspecified) | 5%
CCCCN1CC(c2nc3ccccc3n2CCCCOc2ccccc2C)CC1=O (stereo unspecified) | 10µM*
COC(=O)c1cccc(OCCn2ccnc2-c2nc[nH]c2C)c1 | -7%
Cc1ccc(C)c(NC(=O)N2CCCC(c3noc(COc4ccccc4)n3)C2)c1 (stereo unspecified) | 5µM*
O=C(c1ccccc1F)N1CCC2(C1)C(=O)N(c1ccccc1)c1ccccc12 (stereo unspecified) | -26%
SMILES | Pf Dd2 inh
CC(C)N1CC2(C1)C(=O)N(Cc1ccccc1F)C(=O)[C@@H]1C[C@@H](O)CN12 | 5%[44.1 µM]
O=C(NC1CCN(c2cc(-c3cccs3)[nH]n2)C1)c1ccc2[nH]ccc2c1 (stereo unspecified) | i
COCC(=O)NC[C@@H]1CC[C@H]2C[C@@H]1C2(C)C | -4%[44.1 µM]
CCS(=O)(=O)c1ncc(CN(C)Cc2ccc3nonc3c2)n1CCc1ccccc1 | -19%
Cc1ccc(Cl)cc1N1CCN(C(=O)CCSCc2ccccc2F)CC1 | i
CCC1CCCCN1S(=O)(=O)c1ccc(NC(=O)c2cc(=O)c3c(C)cc(C)cc3o2)cc1 (stereo unspecified) | -11%
Cc1c(CNCCCc2ccccc2)c(C(=O)O)c(C)n1Cc1ccc(Cl)cc1 | 8.9µM*
CCN(CC)C(=O)CC[C@H]1CNC(=O)[C@H]2NCC[C@H]2N1C | 18%[44.1 µM]
O=C(Nc1ccccc1F)N1CC(c2nnc(-c3ccncc3)o2)C2(CCOCC2)C1 (stereo unspecified) | -5%
Cn1cnc(C(=O)N2CC(F)(F)C[C@H]2c2nc(C3CC3)no2)c1 | 3%
CCCN(c1ccccc1CC)S(=O)(=O)c1ccc2c(c1)CC(C)N2C(=O)C1CC1 (stereo unspecified) | 8.9µM*
O=C(COc1ccc(F)cc1)NCC(=O)N1CCCCCCNC(=O)CC1c1ccccc1 (stereo unspecified) | -12%
O=C(N[C@@H]1CN(Cc2ccc(F)cc2Cl)C[C@H]1CO)C1CC1 | -5%
C=CCC(=O)N1CCCC1C(=O)Nc1ccc(-c2cccc(OC)c2)cc1 (stereo unspecified) | -14%
Cc1c(C(=O)OCC2CCCCC2)[nH]c2c1C(=O)CC(c1ccc(Cl)cc1)C2 (stereo unspecified) | 3%
CCCCN(CCCC)CC(O)Cn1cc(/C=C/C(=O)c2ccccc2)c2ccccc21 (stereo unspecified) | 0.89µM*
O=C(Cc1ccc(Cl)cc1)NCc1nnc2c(-c3nc(C4CC4)no3)cccn12 | i
CC1=C[C@@H](CN2CCN(c3ncccn3)CC2)[C@H](C(C)C)C[C@H]1Cc1nnc(Cc2c[nH]c3ccccc23)o1 | 3.5µM*
O=C(c1cccc2c1NCCC2)N1CCn2nc(C(O)C3CC3)cc2C1 (stereo unspecified) | -4%
CCc1nc2c(c(-c3ccc(OC)cc3)n1)CCN([S+](=O)([O-])c1cccs1)CC2 | -14%
CCc1ccc(-c2nc(C3CC(=O)N(c4ccc(OC)cc4)C3)no2)cc1 (stereo unspecified) | 32%
Cc1ccc(CNC(=O)C2CCN(C(=O)c3ncn4c3COC(c3ccccc3)C4)CC2)cc1 (stereo unspecified) | -17%
CCc1ccc(NC(=O)c2cc(S(=O)(=O)N3CCCCC3)c[nH]2)cc1 | 10%
COc1ccc(C(=O)N[C@@H]2CCC[C@@H]2C(=O)N2CCOCC2)cc1 | 30%
CCCCn1cc(S(=O)(=O)c2ccc(OC)cc2)c(=O)c2cc(CC)ccc21 | -21%
SMILES | Pf Dd2 inh
CCN1CCN(C(=O)c2c(OCC3CC3)cc(=O)n3c2CCCCC3)CC1 | 51%
CCN1c2cc(C(=O)Nc3ccc(OC)c(Cl)c3)ccc2C(=O)N2CCCCC21 (stereo unspecified) | i
O=C(O)CCC1CCCN(S(=O)(=O)c2ccc(F)cc2)C1 (stereo unspecified) | 0%
Cc1ccc(Cl)cc1NC(=O)Cn1cccc1-c1nc(-c2ccc(F)cc2)no1 | i
COc1ccc2[nH]c(C[C@@H]3C[C@@H](C(C)C)[C@H](CNC(=O)C4CCC4)C=C3C)nc2n1 | 11µM*
Cn1nc(C(=O)N2CC[C@H](CO)[C@H](NC(=O)C3CC3)C2)c2ccccc21 | 23%
Cc1ccc(N2C(=O)N[C@@H]3CCN(C(=O)c4ccc(C(C)(C)C)cc4)[C@@H]3C2=O)cc1 | 0%[44.1 µM]
COCCNC(=O)c1nc(-c2ccc(F)cc2)c2ccccn12 | i
O=C(Cc1cccc(F)c1)N1CC(c2nnc(-c3ccncc3)o2)C2(CCOCC2)C1 (stereo unspecified) | -1%
COc1ccc(-c2nc(S(=O)(=O)c3ccccc3)c(N3CCC(C)CC3)o2)cc1 | 31%
CCOc1ccc(NC(=O)c2cnn3c2NC(c2cccc(OC)c2)=CC3c2ccccc2)cc1 (stereo unspecified) | 1.4µM*
C#CCNC(=O)c1nc(-c2ccc([S+](C)(=O)[O-])cc2)c2cnccn12 | i
COc1ccccc1CC(=O)Nc1cnc(-c2cccc(Cl)c2)nc1 | i
CCCCNC(=O)c1nnn2c1COC(c1ccc(C)cc1)C2 (stereo unspecified) | i
CCN1c2cc(C(=O)NCc3cccc(C)c3)ccc2C(=O)N2CCCCC21 (stereo unspecified) | i
CN(CCC(O)c1ccccc1)C(=O)c1ccc2oc(-c3cccc(F)c3)nc2c1 (stereo unspecified) | i
CCN(CC)C(=O)c1csc(N2CCN(c3cccc(Cl)c3)CC2)n1 | i
O=C(NC1CCN(c2cc(-c3ccccc3)[nH]n2)C1)c1ccc(F)c(Cl)c1 (stereo unspecified) | i
COCCN1C(=O)c2ccccc2C(C(=O)Nc2nnc(C(C)C)s2)C12CCCCC2 (stereo unspecified) | 11µM*
Cc1ccc(CN2C(=O)[C@@H]3C[C@@H](O)CN3C3(CN(Cc4ccccc4Cl)C3)C2=O)o1 | -23%[44.1 µM]
